Measured values from PubChem BioAssay (NCATS).
Where “and” joins values, the source holds several entries; their conditions need not be identical. Equal values may be shown once. Results filed as inconclusive are left out. Calls of active or inactive are those of the source. Unless noted, the call rests on the fitted dose curve; in most records, active means well fitted curve in the direction sought with a large enough effect; inconclusive means small, poorly fitted or top-dose-only effect, or another doubt; inactive means no such curve, though single readings can be large; an effect the other way counts as inactive or inconclusive.

Tests used:
[1] = target: Glucocorticoid receptor (Homo sapiens) (UniProt P04150); experiment: GR-GFP Redistribution (AID 450;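 active means compounds whose dose series gives a full or clear partial fitted curve of increased nuclear translocation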; further: potency means the concentration at half of the fitted maximal effect); conditions: U2OS GR-GFP nuclear translocation, laser cytometry, 2 h
[2] = target: Glucocorticoid receptor (Homo sapiens) (UniProt P04150); experiment: GR-EFC Redistribution (AID 451; calls by dose curve; further: potency means the concentration at half of the fitted maximal effect); conditions: CHO-K1 GR-EFC translocation, beta-gal luminescence, 2 h
How it was run: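 CHO-K1 cells stably expressing nuclear-localized β-gal enzyme acceptor and GR fused C-terminally to the enzyme donor fragment; ligand-driven nuclear translocation restores β-gal by complementation. Compounds titrated up to 46 uM final, 2 h at 37 °C; luminescence read.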

[3] = target: Mitogen-activated protein kinase 10 (Mus musculus) (UniProt Q61831); experiment: JNK3 AlphaScreen Assay (AID 530; active means well fitted curve in either direction with a large enough effect, not every such curve was filed as active;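 further: kinase came from lysate of stimulated human HepG2 cells; signal reports phosphorylation of biotinylated GST-cJun 1-79 at Ser73 with 10 µM ATP; on the % scale 0 is the no-effect control and ±100 the full control effect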); conditions: JNK3 lysate, c-Jun phosphorylation; series mostly up to 57.1 µM
How it was run: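 JNK3 came from HepG2 lysates pre-activated with IL-1beta and TNF-alpha and phosphorylated biotinylated GST-cJun (1-79) at 10 uM ATP, pH 7.6, room temperature. Compounds were titrated. AlphaScreen signal used anti-phospho-cJun (Ser73) antibody.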

[4] = target: 3',5'-cyclic-AMP phosphodiesterase 4B (Homo sapiens) (UniProt Q07343); experiment: qHTS Assay for Inhibitors of PDE-IV (AID 607; active means well fitted activation curve with a large enough effect in the main read-out, with a control signal flat, not every such curve was filed as active; further: % of control where 0% means no effect); conditions: HEK293 ACTOne CNG channel cells, membrane potential fluorescence; series mostly up to 22.9 µM
How it was run: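 Live HEK293 cells with a modified cyclic nucleotide-gated (CNG) channel report intracellular cAMP via membrane-potential dye fluorescence (ex 535/em 590 nm). Endogenous PDE-IV was targeted. Compounds were tested at up to 22.9 uM final; RO 20-1724 100 uM served as control.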

[5] = Cellular Toxicity (caspase-3) HepG2 (AID 654); conditions: HepG2 caspase-3 activation, luminescence; series mostly up to 92.2 µM;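 further: cells exposed to compound for 16 hours before reading; 0% = DMSO alone and 100% = caspase signal from 100 µM tamoxifen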
How it was run: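 HepG2 cells (1500/well) in complete medium were treated with compounds for 16 hr at 37 °C. Caspase-3/7 activity was then read as luminescence from peptide-aminoluciferin cleavage. AC50 came from Hill fits, normalized to DMSO and 100 uM tamoxifen.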

[6] = Cellular Toxicity (caspase-3) SHSY5Y (AID 657); conditions: SH-SY5Y caspase-3 activation, DMSO zero, 10 µM staurosporine = 100%; series mostly up to 91.7 µM
How it was run: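 SH-SY5Y human neuroblastoma cells (1500/well) were treated with compounds for 16 h at 37 °C, then Caspase-Glo 3/7 luminescence was read after 1 h at room temperature. Data normalized to DMSO and 10 uM staurosporine; AC50 from Hill fits.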

[7] = Cellular Toxicity (caspase-3) BJ (AID 658); conditions: BJ fibroblasts, luminescence, normalized: DMSO 0%, staurosporine 100%; series mostly up to 91.7 µM
How it was run: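 Luminescent aminoluciferin-substrate cleavage reports caspase 3/7 activity in normal human BJ fibroblasts after 16 hr compound exposure at 37 °C. Normalized to DMSO (basal) and 10 uM staurosporine (100%); AC50 from Hill fit of concentration-response.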

[8] = Cellular Toxicity (caspase-3) SK-N-SH (AID 661); conditions: SK-N-SH caspase-3 activation, qHTS, DMSO as zero, staurosporine as full; series mostly up to 91.7 µM
How it was run: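 SK-N-SH human neuroblastoma cells (1500/well) were treated with compounds for 16 hr at 37 °C in complete medium; caspase 3/7 activity was read by Caspase-Glo luminescence. AC50 came from Hill fits of data normalized to DMSO and 10 uM staurosporine.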

[9] = Cellular Toxicity (caspase-3) H-4-II-E (AID 663); conditions: H-4-II-E rat hepatoma, scaled: DMSO 0%, 100 µM tamoxifen 100%; series mostly up to 92.2 µM;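 further: cells exposed to compound for 16 hr before readout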
How it was run: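 Luminescence from caspase-cleaved aminoluciferin substrate, read 20 min after reagent addition, reports caspase 3/7 activation in rat H-4-II-E cells after 16 hr compound exposure. Normalized to DMSO (basal) and 100 uM tamoxifen (100%); AC50 from Hill fits.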

[10] = Cellular Toxicity (caspase-3) Hek293 (AID 664); conditions: HEK293 caspase-3 activation, DMSO = 0%, 100 µM tamoxifen = 100%; series mostly up to 92.2 µM;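 further: cells exposed to compound for 16 h at 37 °C before readout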
How it was run: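 HEK293 cells were exposed to compounds in complete medium for 16 hr at 37 °C, then caspase-3/7 activity was read by Caspase-Glo 3/7 luminescence after 20 min at room temperature. Data normalized to DMSO and 100 uM tamoxifen; AC50 from Hill fits.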

[11] = Cellular Toxicity (caspase-3) N2a (AID 665); conditions: N2a cells, luminescence, normalized: DMSO 0%, 10 µM staurosporine 100%; series mostly up to 92.2 µM;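 further: compound exposure lasted 16 h at 37 °C before readout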
How it was run: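 Mouse N2a neuroblastoma cells (1500/well) were treated with compounds for 16 h at 37 °C, then caspase-3/7 activity was read by Caspase-Glo luminescence after 1 h at room temperature. Data were normalized to DMSO and 10 uM staurosporine; AC50 from Hill fits.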

[12] = Cellular Toxicity (caspase-3) NIH 3T3 (AID 666); conditions: NIH 3T3 caspase-3 activation, apoptosis/toxicity, 0% DMSO, 100% is 100 µM tamoxifen; series mostly up to 92.2 µM;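 further: 0% = DMSO basal and 100% = 100 µM tamoxifen stimulation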
How it was run: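 Mouse NIH 3T3 fibroblasts (1000 cells/well) were treated with compound for 16 hr at 37°C in complete medium; caspase-3/7 activity was read by Caspase-Glo luminescence. Normalized to DMSO and 100 uM tamoxifen; AC50 from Hill fits.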

[13] = target: Guanine nucleotide-binding protein G(i) subunit alpha-1 (Homo sapiens) (UniProt P63096); experiment: qHTS Assay for Inhibitors of RGS12 GoLoco Motif Activity (Green Fluorophore) (AID 879); conditions: Galphai1/FITC-RGS12 GoLoco peptide, fluorescence polarization; series mostly up to 57.1 µM;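 further: 0% = labeled peptide with Gαi1 and full inhibition = labeled peptide alone without protein; negative values mean loss of peptide binding seen as reduced polarization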
How it was run: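 Fluorescence polarization assay: 50 nM Gαi1 with 10 nM FITC-labeled RGS12 GoLoco peptide in 10 mM Tris pH 7.5, 150 mM NaCl, 0.1 mM GDP, 0.05% NP40, 10 min at room temperature with compound.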

[14] = Cell Viability - N2a (AID 540); conditions: N2a mouse neuroblastoma cell viability; activity change, negative = cytotoxicity: at 92.2 µM (top of the series);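 further: plate controls were DMSO alone for no effect and tamoxifen control for full effect; nearly all actives have a fitted effect of over 45% in size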
How it was run: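 Mouse neuroblastoma N2a cells (1500/well) were preincubated 5 hr at 37 °C, then exposed to compounds for 40 hr at 37 °C in complete medium. Viability was read as intracellular ATP by CellTiter-Glo luminescence; AC50 from Hill fits.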

[15] = Cell Viability - HUV-EC-C (AID 542); conditions: HUV-EC-C endothelial cell viability, qHTS; series mostly up to 92.2 µM; further: on the % scale 0 is the no-effect control and ±100 the full control effect; nearly all actives have a fitted effect of over 35% in size
How it was run: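 HUV-EC-C normal human vascular endothelial cells, 1000 cells/well, pre-incubated 5 hr at 37 °C, then exposed to compounds for 40 hr at 37 °C in complete medium. Viability measured as intracellular ATP by CellTiter-Glo luminescence; AC50 from Hill fits.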

[16] = Cell Viability - H-4-II-E (AID 543); conditions: H-4-II-E rat hepatoma viability; series mostly up to 92.2 µM; further: on the % scale 0 is the no-effect control and ±100 the full control effect; nearly all actives have a fitted effect of over 35% in size
How it was run: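 Rat hepatoma H-4-II-E cells (1500/well) were plated, incubated 5 hr at 37 °C, then exposed to compounds for 40 hr at 37 °C. Cellular ATP was read by CellTiter-Glo luminescence; AC50 came from Hill-equation fits of concentration-response data.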

[17] = Cell Viability - Renal Proximal Tubule (AID 545); conditions: renal proximal tubule cells viability, primary cells of rat origin; series mostly up to 91.7 µM; further: nearly all actives have a fitted effect of over 40% in size
How it was run: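 Primary rat renal proximal tubule cells (1000/well) were treated with compounds for 40 hr at 37 °C in complete medium. Intracellular ATP was measured by CellTiter-Glo luminescence, and AC50 values came from Hill-equation fits of concentration-response data.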

[18] = Cell Viability - Mesenchymal (AID 546); conditions: mesenchymal cells viability, qHTS; series mostly up to 91.7 µM;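 further: cells exposed to compound for 40 hours before reading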
How it was run: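 Normal human renal glomerulus-derived kidney mesenchymal cells, 1000 per well in complete medium, were treated with compounds for 40 hr at 37 °C. Viability was read as intracellular ATP by CellTiter-Glo luminescence; AC50 values came from Hill-equation fits of qHTS concentration-response data.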

[19] = Cellular Toxicity (caspase-3) Jurkat (AID 655); conditions: Jurkat caspase-3 activation, luminescence; series mostly up to 92.2 µM;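 further: cells exposed to compound for 16 h at 37 °C before reading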
How it was run: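 Jurkat cells (5000/well) in complete medium were treated with compounds for 16 hr at 37 °C, then Caspase-Glo 3/7 luminescence was read after 20 min at room temperature. Data normalized to DMSO (basal) and 100 uM tamoxifen (100%); AC50 from Hill fit.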

[20] = Cell Viability - SH-SY5Y (AID 544); conditions: SH-SY5Y neuroblastoma cell viability; series mostly up to 92.2 µM; further: nearly all actives have a fitted effect of over 55% in size
How it was run: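 Human neuroblastoma SH-SY5Y cells (1500/well) in complete medium were exposed to compounds for 40 hr at 37 °C; intracellular ATP was then quantified by CellTiter-Glo luminescence after 20 min at room temperature. AC50 came from Hill-equation concentration-response fits.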

Sequence of Glucocorticoid receptor (Homo sapiens) (P04150 whole entry, looked up, the tested form may be a part): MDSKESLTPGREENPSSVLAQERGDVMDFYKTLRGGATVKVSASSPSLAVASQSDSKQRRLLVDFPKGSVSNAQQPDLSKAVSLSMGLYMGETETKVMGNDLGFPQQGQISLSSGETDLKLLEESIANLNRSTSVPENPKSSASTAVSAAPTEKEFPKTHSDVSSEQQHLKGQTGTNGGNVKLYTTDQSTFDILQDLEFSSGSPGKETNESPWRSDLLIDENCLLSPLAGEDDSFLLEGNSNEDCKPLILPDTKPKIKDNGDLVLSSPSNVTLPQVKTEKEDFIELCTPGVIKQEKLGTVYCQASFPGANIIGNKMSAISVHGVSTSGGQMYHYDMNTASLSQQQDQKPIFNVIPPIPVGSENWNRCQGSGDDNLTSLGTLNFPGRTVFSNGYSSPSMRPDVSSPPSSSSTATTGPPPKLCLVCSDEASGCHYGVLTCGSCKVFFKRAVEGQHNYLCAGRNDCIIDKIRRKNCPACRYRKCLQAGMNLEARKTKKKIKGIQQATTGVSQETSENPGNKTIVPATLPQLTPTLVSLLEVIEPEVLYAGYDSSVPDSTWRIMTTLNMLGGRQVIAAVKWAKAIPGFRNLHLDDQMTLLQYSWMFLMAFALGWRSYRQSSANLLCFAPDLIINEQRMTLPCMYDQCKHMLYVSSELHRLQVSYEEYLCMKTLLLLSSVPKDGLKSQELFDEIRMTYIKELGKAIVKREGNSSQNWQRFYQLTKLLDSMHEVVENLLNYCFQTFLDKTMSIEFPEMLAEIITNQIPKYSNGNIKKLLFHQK
Sequence of 3',5'-cyclic-AMP phosphodiesterase 4B (Homo sapiens) (Q07343 whole entry, looked up): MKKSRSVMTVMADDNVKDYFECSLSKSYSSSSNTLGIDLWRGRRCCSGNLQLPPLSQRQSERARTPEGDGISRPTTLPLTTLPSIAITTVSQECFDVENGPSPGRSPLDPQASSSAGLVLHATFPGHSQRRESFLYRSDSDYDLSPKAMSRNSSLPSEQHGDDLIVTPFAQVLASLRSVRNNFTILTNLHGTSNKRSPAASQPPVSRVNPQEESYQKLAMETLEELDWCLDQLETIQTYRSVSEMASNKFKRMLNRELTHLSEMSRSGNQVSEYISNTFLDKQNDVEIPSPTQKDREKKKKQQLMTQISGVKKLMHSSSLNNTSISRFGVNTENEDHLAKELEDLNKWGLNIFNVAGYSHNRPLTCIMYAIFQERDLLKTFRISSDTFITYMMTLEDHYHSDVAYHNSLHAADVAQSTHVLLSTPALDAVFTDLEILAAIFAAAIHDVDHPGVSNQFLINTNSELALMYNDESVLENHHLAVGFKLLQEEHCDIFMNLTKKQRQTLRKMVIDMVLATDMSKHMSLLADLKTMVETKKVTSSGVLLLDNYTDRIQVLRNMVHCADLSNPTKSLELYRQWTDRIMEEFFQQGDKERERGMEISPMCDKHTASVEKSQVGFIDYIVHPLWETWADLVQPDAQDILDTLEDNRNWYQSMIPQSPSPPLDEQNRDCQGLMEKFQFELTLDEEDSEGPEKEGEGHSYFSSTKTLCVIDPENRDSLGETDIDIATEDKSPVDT
Sequence of Guanine nucleotide-binding protein G(i) subunit alpha-1 (Homo sapiens) (P63096 whole entry, looked up): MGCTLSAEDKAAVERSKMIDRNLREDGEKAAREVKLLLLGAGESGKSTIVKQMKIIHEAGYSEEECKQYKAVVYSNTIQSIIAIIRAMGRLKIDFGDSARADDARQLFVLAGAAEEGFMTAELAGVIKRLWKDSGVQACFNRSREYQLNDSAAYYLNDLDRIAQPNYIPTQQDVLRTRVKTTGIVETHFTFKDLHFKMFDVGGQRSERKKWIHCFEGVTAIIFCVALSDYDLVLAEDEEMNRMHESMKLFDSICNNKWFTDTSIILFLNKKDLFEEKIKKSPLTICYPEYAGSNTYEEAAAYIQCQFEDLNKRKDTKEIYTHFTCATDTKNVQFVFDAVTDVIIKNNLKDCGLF

CCC(=O)c1ccc(O)cc1
inactive: Potency [1] > 20.6 µM

Cc1cc2c(cc1S(N)(=O)=O)S(=O)(=O)CCC2
inactive: Potency [1] > 20.6 µM | Potency [2] > 20.6 µM | Potency [3] | outcome [4]

CN(C)CCC=C1c2ccccc2CCc2ccccc21
inactive: Potency [1] > 46 µM and > 20.6 µM | Potency [2] > 46 µM and > 20.6 µM | Potency [3] | outcome [4] | Potency [5] | outcome [6] | outcome [7] | outcome [8] | outcome [9] | outcome [10] | outcome [11] | outcome [12] | outcome [13]

CC[C@H]1CN2CCc3cc(OC)c(OC)cc3[C@@H]2C[C@@H]1C[C@H]1NCCc2cc(OC)c(OC)cc21
inactive: Potency [1] > 20.6 µM

Nc1ccc(S(=O)(=O)NC(=O)c2ccccc2)cc1
inactive: Potency [1] > 20.6 µM | Potency [2] > 20.6 µM | Potency [3] | outcome [4]

Cc1ncc([N+](=O)[O-])n1CC(O)CCl (stereo not given)
inactive: Potency [1] > 20.6 µM

Nc1ncnc2c1ncn2[C@@H]1O[C@H](CO)[C@@H](O)[C@H]1O
inactive: Potency [1] > 20.6 µM

OCC(O)CN1CCN(c2ccccc2)CC1 (stereo not given)
inactive: Potency [1] > 20.6 µM

CN(C)CCN(Cc1ccccc1)c1ccccn1
inactive: Potency [1] > 20.6 µM

CC(=O)c1ccc2c(c1)N(CCCN(C)C)c1ccccc1S2
inactive: Potency [1] > 20.6 µM | Potency [2] > 20.6 µM | Potency [3] | outcome [4]

O=c1cc(CO)occ1O
inactive: Potency [1] > 46 µM | Potency [2] > 46 µM | Potency [3]

CC1(C)OC(=O)NC1=O
inactive: Potency [1] > 20.6 µM | Potency [2] > 20.6 µM | Potency [3] | outcome [4]

CN(C)CCCN1c2ccccc2Sc2ccc(Cl)cc21
inactive: Potency [1] > 20.6 µM | Potency [2] > 46 µM and > 20.6 µM | Potency [3] | outcome [4] | outcome [13]

NC1CCN(c2cccc(Cl)n2)CC1
inactive: Potency [1] > 46 µM | Potency [2] > 46 µM | Potency [3] | outcome [4] | outcome [13]

CC(C)NC[C@H](O)c1ccc(O)c(O)c1
inactive: Potency [1] > 46 µM and > 20.6 µM | Potency [2] > 46 µM and > 20.6 µM | Potency [3] | outcome [4] | outcome [13]

Cc1c(Cl)cccc1Nc1ccccc1C(=O)O
inactive: Potency [1] > 20.6 µM | Potency [2] > 20.6 µM | Potency [3]

Nc1ccc(S(=O)(=O)Nc2nccs2)cc1
inactive: Potency [1] > 20.6 µM | Potency [2] > 20.6 µM | Potency [3] | activity change, negative = cytotoxicity [14] -2.29% | Potency [15] | Potency [16] | Potency [17] | outcome [18] | outcome [4] | Potency [5] | Potency [19] | outcome [6] | outcome [7] | outcome [8] | outcome [9] | outcome [10] | outcome [11] | outcome [12]

C#CCN(C)Cc1ccccc1
inactive: Potency [1] > 46 µM and > 20.6 µM | Potency [2] > 46 µM and > 20.6 µM | Potency [3] | outcome [4] | outcome [13]

Cc1cccc(Nc2cc(Cl)nc(SCC(=O)O)n2)c1C
inactive: Potency [1] > 46 µM | Potency [2] > 46 µM and > 9.22 µM | activity change, negative = inhibition [3] 0.662% [at 11.4 µM] | outcome [4]

NS(=O)(=O)c1cc2c(cc1Cl)NC(CSCc1ccccc1)=NS2(=O)=O
inactive: Potency [1] > 20.6 µM | Potency [2] > 20.6 µM | Potency [3] | outcome [4]

CC(COc1ccccc1)NC(C)C(O)c1ccc(O)cc1 (stereo not given)
inactive: Potency [1] > 20.6 µM

CCCCN(CCCC)CCCOC(=O)c1ccc(N)cc1
inactive: Potency [1] > 20.6 µM | Potency [2] > 20.6 µM | Potency [3]

CNCCCC1c2ccccc2C=Cc2ccccc21
inactive: Potency [1] > 46 µM and > 20.6 µM | Potency [2] > 46 µM and > 20.6 µM | Potency [3] | outcome [4] | outcome [13]

Cc1cc(CC(=O)O)n(C)c1C(=O)c1ccc(Cl)cc1
inactive: Potency [1] > 20.6 µM | Potency [2] > 20.6 µM | Potency [3] | activity change, negative = cytotoxicity [14] -9.12% | Potency [15] | Potency [16] | Potency [20] | Potency [17] | outcome [18] | outcome [4] | Potency [5] | Potency [19] | outcome [6] | outcome [7] | outcome [8] | outcome [9] | outcome [10] | outcome [11] | outcome [12]
